Here are results for 6 molecules from PubChem BioAssay (NCATS).

Several values for one entry are separate records, joined by “and”; a condition that tells them apart may be missing. Equal values may be shown once. Unmarked numbers belong to inactive results. Inconclusive results are not listed. Activity calls are given as the source filed them. Unless noted, calls follow the shape of the dose curve; as a rule, active = well fitted curve in either direction with a large enough effect (not every such curve was filed as active); inconclusive = small, poorly fitted or top-dose-only effect, or another doubt; inactive = flat fitted curve, though single readings scatter. Bounds are passed on as bounds.

Experiment [1] in a line: AP1 Signaling Pathway (AID 357). Also: % is scaled to controls: 0 for no effect and ±100 for the full control effect. The note with it: ME-180 AP-1-bla reporter, EGF-induced, beta-lactamase ratio, 5 h. A digest of the protocol:
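AP-1-bla ME-180 cells with beta-lactamase reporter under AP-1 response element, stimulated with EC50 EGF; compounds titrated, 5 hours at 37 degrees Celsius. CCF4 read at 460/530 nm ratio; positive and negative modulators judged by AC50.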

For experiment [2], the target named is Cytochrome P450 1A2 (Homo sapiens) (UniProt P05177). Description: p450-cyp1a2 (AID 410; calls by dose curve; also: potency is read from the fitted curve at half-maximal effect;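 as to activity change, negative = inhibition: -100% = full effect of reference inhibitor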). The following applies: recombinant CYP1A2, luciferin-ME demethylation, luminescence; series mostly up to 25.6 µM. The method in brief: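 20nM CYP1A2, 100uM Luciferin-ME (=Km), 100mM KPO4; cpd 10 min RT; +NADPH regen, 60 min RT; stop/detect 20 min; luminescence. Normalized to furafylline 57 uM = full inhibition.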

Experiment [3] can be described thus: NFAT Signaling Pathway (AID 444).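 Also: carbachol stimulus at about its EC50 of 1 µM final; % is scaled to controls: 0 for no effect and ±100 for the full control effect.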 The note with it: Jurkat NFAT-bla M1, carbachol, beta-lactamase ratio, 5 h. The method in brief: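 Jurkat cells carrying an NFAT-driven β-lactamase reporter and co-transfected muscarinic M1 receptor were treated with compound plus carbachol (1 uM final, an EC50 level) for 5 h at 37 °C. CCF4 loading followed for 1 h at RT; 460/530 nm ratio gave %activity.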

Experiment [4] is described as follows: Stat Signaling Pathway (AID 446).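 Also: ME-180 cervical cancer cells given 40 pM IL-6 alongside compound; SIE-controlled beta-lactamase reporter measured as 460/530 nm FRET emission ratio; % is scaled to controls: 0 for no effect and ±100 for the full control effect.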 The following applies: ME-180 (cervical carcinoma) SIE beta-lactamase reporter, IL-6 stimulated, 5 h. A digest of the protocol:
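Emission at 460 and 530 nm (excitation 405 nm) reports SIE-controlled beta-lactamase in ME-180 cells. Cells received compound with 40 pM IL-6 for 5 hrs at 37 C; data scaled between 300 pM IL-6 and 125 nM JAK-inhibitor controls.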

For experiment [5], the target named is Mitogen-activated protein kinase 10 (Mus musculus) (UniProt Q61831). Kind of experiment: JNK3 AlphaScreen Assay (AID 530).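 Also: kinase came from lysate of stimulated human HepG2 cells; signal reports phosphorylation of biotinylated GST-cJun 1-79 at Ser73 with 10 µM ATP; % is scaled to controls: 0 for no effect and ±100 for the full control effect.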 The note with it: JNK3 lysate, c-Jun phosphorylation; series mostly up to 57.1 µM. The method in brief:
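Biotinylated GST-cJun(1-79) served as substrate for JNK3 in HepG2 lysates stimulated with IL-1beta and TNF-alpha. ATP was 10 uM final, pH 7.6. Ser73 phosphorylation was quantified by AlphaScreen (680 nm excitation).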

The target of experiment [6] is Glucocorticoid receptor (Homo sapiens) (UniProt P04150). Description: GR-GFP Redistribution (AID 450;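 active = compounds whose dose series gives a full or clear partial fitted curve of increased nuclear translocation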; also: potency is read from the fitted curve at half-maximal effect). The note with it: U2OS GR-GFP nuclear translocation, laser cytometry, 2 h.
For experiment [7] the target is unchanged. Kind of experiment: GR-EFC Redistribution (AID 451; calls by dose curve; also: potency is read from the fitted curve at half-maximal effect). The note with it: CHO-K1 GR-EFC translocation, beta-gal luminescence, 2 h. A digest of the protocol: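 CHO-K1 cells stably expressing nuclear-localized β-gal enzyme acceptor and GR fused C-terminally to the enzyme donor fragment; ligand-driven nuclear translocation restores β-gal by complementation. Compounds titrated up to 46 uM final, 2 h at 37 °C; luminescence read.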

Experiment [8] is described as follows: Cell Viability - BJ (AID 421; calls by dose curve;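 also: potency is read from the fitted curve at half-maximal effect; cells exposed to compound for 40 hours at 37 °C before readout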). The following applies: BJ fibroblast viability, qHTS. A digest of the protocol: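 Cytotoxicity in human BJ foreskin fibroblasts is scored as loss of cellular ATP after a 40-hour exposure, measured by luciferase luminescence. Controls are DMSO and 100 uM tamoxifen.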
Experiment [9] is described as follows: Cell Viability - Hek293 (AID 427;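 active = compounds whose dose-response curve shows a full or clear partial loss of cell viability, called from curve shape rather than a numeric limit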;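 also: potency is read from the fitted curve at half-maximal effect; cells exposed to compound for 40 hours at 37 °C before reading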). The note with it: qHTS. The method in brief: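 qHTS, human embryonic kidney (adenovirus-transformed) cells; 40 hr cpd, 37 °C; CellTiter-Glo ATP luminescence. Norm: DMSO = 0, 100 uM tamoxifen = 100% inhibition. Hill-fit AC50.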
(In general: qHTS replaces the single test concentration by a dilution series.)

Experiment [10] can be described thus: Cell Viability - HepG2 (AID 433; calls by dose curve;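 also: potency is read from the fitted curve at half-maximal effect; cells exposed to compound for 40 hours; potency for ATP loss meaning cytotoxicity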). The note with it: qHTS. A digest of the protocol: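 Read-out is luciferase-based quantitation of cellular ATP as a measure of viable HepG2 cells after 40 h treatment at 37 °C. Signal decrease is scaled between DMSO-only and 100 uM tamoxifen controls, with AC50 fitted by the Hill equation.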
Experiment [11] in a line: Cell Viability - NIH 3T3 (AID 541; active = well fitted cell-killing curve with a large enough effect;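 also: potency is read from the fitted curve at half-maximal effect; cells exposed to compound for 40 hours; nearly all actives have a fitted effect of over 25% in size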). The note with it: NIH 3T3 cell viability, qHTS; activity change, negative = cytotoxicity: at 92.2 µM (top of the series). A digest of the protocol:
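qHTS format; 40 hr compound exposure, 37 °C; CellTiter-Glo luminescence (cellular ATP) read-out after 20 min at RT. Decrease in ATP = cytotoxicity; AC50 from standard Hill fit.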

The nature of experiment [12]: Cell Viability - SH-SY5Y (AID 544; active = well fitted cell-killing curve with a large enough effect;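 also: potency is read from the fitted curve at half-maximal effect; cells exposed to compound for 40 hours; nearly all actives have a fitted effect of over 55% in size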). The note with it: SH-SY5Y neuroblastoma cell viability; series mostly up to 92.2 µM. The method in brief: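 SH-SY5Y, 1500 cells/well, 5 hr pre-incubation 37 °C; cpd 40 hr 37 °C; CellTiter-Glo 20 min RT; luminescence (ATP) read. qHTS concentration-response, Hill fit → AC50. Tamoxifen, doxorubicin as positive controls.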
Experiment [13] in a line: Cell Viability - Renal Proximal Tubule (AID 545; active = well fitted cell-killing curve with a large enough effect;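 also: potency is read from the fitted curve at half-maximal effect; cells exposed to compound for 40 hours; nearly all actives have a fitted effect of over 40% in size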). The note with it: renal proximal tubule cells viability, primary cells of rat origin; series mostly up to 91.7 µM. The method in brief:
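Luminescent ATP signal (CellTiter-Glo) served as the viability read-out after 40 hr compound exposure of freshly isolated rat proximal tubule cells at 37 °C. Concentration-dependent ATP loss was fitted with the Hill equation to give AC50.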

Experiment [14] in a line: Cell Viability - Mesenchymal (AID 546; active = well fitted cell-killing curve with a large enough effect;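 also: cells exposed to compound for 40 hours before reading; 0% = DMSO only and -100% = 100 µM tamoxifen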). The following applies: mesenchymal cells viability, qHTS; series mostly up to 91.7 µM. The method in brief: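 In this qHTS cytotoxicity format, glomerulus-derived human mesenchymal kidney cells received compound for 40 hr, then luciferase-based ATP quantitation. Concentration-response data were fitted with the Hill equation.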

Sequence of Cytochrome P450 1A2 (Homo sapiens) (P05177 whole entry, looked up): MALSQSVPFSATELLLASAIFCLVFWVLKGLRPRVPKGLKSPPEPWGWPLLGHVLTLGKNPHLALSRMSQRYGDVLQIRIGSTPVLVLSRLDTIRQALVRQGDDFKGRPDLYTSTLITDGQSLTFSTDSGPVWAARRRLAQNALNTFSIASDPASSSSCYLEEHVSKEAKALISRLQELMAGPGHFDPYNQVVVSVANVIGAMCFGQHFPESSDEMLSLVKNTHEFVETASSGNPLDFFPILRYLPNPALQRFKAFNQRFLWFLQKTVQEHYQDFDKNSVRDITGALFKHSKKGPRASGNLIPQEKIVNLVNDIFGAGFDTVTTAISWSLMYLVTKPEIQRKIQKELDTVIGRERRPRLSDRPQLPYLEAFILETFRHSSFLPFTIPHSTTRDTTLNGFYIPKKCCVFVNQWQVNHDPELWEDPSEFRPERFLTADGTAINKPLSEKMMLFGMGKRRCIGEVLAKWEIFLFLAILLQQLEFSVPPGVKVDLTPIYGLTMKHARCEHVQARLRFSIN
Sequence of Glucocorticoid receptor (Homo sapiens) (P04150 whole entry, looked up, the tested form may be a part): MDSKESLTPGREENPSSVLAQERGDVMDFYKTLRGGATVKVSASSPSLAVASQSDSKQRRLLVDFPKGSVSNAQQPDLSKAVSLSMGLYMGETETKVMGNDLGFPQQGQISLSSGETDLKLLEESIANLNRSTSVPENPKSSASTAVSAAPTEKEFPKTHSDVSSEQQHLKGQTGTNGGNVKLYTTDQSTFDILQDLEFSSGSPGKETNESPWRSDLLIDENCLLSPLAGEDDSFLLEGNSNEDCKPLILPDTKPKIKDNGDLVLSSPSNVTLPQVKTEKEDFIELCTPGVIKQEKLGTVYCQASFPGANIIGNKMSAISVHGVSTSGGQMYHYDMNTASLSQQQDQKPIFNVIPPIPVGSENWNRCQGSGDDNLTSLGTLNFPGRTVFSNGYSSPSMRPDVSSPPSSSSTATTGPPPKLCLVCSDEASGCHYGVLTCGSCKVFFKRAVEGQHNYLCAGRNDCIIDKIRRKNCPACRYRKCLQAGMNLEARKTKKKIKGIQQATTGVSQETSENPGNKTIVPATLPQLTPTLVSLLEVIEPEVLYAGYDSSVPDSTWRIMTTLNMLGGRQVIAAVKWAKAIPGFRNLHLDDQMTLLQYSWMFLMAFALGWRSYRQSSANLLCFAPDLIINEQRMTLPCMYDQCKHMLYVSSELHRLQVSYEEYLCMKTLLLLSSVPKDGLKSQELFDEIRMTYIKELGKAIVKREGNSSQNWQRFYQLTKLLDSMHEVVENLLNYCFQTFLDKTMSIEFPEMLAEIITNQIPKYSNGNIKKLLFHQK

Turning to `CCn1cc(C(=O)O)c(=O)c2cnc(N3CCNCC3)nc21`, the activity change, negative = inhibition in experiment [1] (at 17.2 µM (top of the series)) was 8.66% and 0.464%; in experiment [3] (at 17.2 µM (top of the series)) it was -4.81%. Also, the Potency entry in experiment [2] and in experiment [5] was “inactive” throughout. Further, in [4] (at 17.2 µM (top of the series)), the activity, negative = inhibition is 3.23% and 2.72%.

As to `N=c1c[n+](N2CCOCC2)[n-]o1`, the activity change, negative = inhibition in [1] (at 17.2 µM (top of the series)) is 18.9%; in [1] (at 38 µM (top of the series)), 9.68%; in experiment [3] (at 38 µM (top of the series)) it was 3.52%. The activity, negative = inhibition was 4.68% in experiment [4] (at 17.2 µM (top of the series)) and -10.2% in experiment [4] (at 38 µM (top of the series)). In addition, the Potency in experiment [6] is > 46 µM and > 20.6 µM; in [7], over 46 µM. Further, the Potency entry in [5] was “inactive”.

With `CNCCCC1c2ccccc2C=Cc2ccccc21`, the activity change, negative = inhibition in [1] (at 17.2 µM (top of the series)) was -3.44% and 2.28%; in [3] (at 17.2 µM (top of the series)), -94% (active). For the same molecule, the Potency entry in experiment [2] and in [5] was “inactive” throughout. Moreover, the activity, negative = inhibition in experiment [4] (at 17.2 µM (top of the series)) was -10.4% and -15.8%; in experiment [4] (at 38 µM (top of the series)), -9.63%. The Potency in experiment [6] is > 46 µM and > 20.6 µM; in [7], > 46 µM and > 20.6 µM.

As to `CCN(CC)CCNC(=O)c1cc(Cl)c(N)cc1OC`, the activity change, negative = inhibition in [1] (at 17.2 µM (top of the series)) was 0.248% and 1.7%; in experiment [1] (at 38 µM (top of the series)), 17%; in experiment [3] (at 17.2 µM (top of the series)) it was -0.325% and -6.2%; in experiment [3] (at 38 µM (top of the series)), 4.1%. Also, in experiment [2], the Potency is 15.8 µM (active). Besides, the activity, negative = inhibition was 16.4% and -2.07% in experiment [4] (at 17.2 µM (top of the series)); -26.6% in [4] (at 38 µM (top of the series)). Moreover, in [5], the Potency entry was “inactive”.

For `COC(=O)C1=C(C)NC(C)=C(C(=O)OC)C1c1ccccc1[N+](=O)[O-]`, the activity change, negative = inhibition is -27.7% in [1] (at 17.2 µM (top of the series)) and -7.96% in [3] (at 17.2 µM (top of the series)). Also, the Potency in experiment [8] is over 92 µM; in [9], over 92 µM; in experiment [10], over 92 µM; in experiment [6], > 46 µM and > 20.6 µM; in experiment [7], > 46 µM and > 20.6 µM; in experiment [11], 2 µM (active). For the same molecule, the Potency in experiment [12] is 25.1 µM (active); in experiment [13], 31.6 µM (active). For the same molecule, the activity, negative = inhibition in experiment [4] (at 17.2 µM (top of the series)) is -12.5% and -20.9%; in experiment [4] (at 38 µM (top of the series)) it was -13.9%. For the same molecule, the Potency entry in [5] is “inactive”. Further, the call in experiment [14] was inactive.

`CC(C)NC[C@H](O)c1ccc(O)c(O)c1`: the activity change, negative = inhibition in experiment [1] (at 17.2 µM (top of the series)) was 3.55% and -12.3%; in experiment [1] (at 38 µM (top of the series)), -3.34% [middle of 4 runs]; in experiment [3] (at 17.2 µM (top of the series)) it was -6.44% and -3.44%. In addition, the activity, negative = inhibition in experiment [4] (at 17.2 µM (top of the series)) was -5.65% and -7.18%; in [4] (at 38 µM (top of the series)) it was -27.8% and -1.34% and -7.26%. The Potency was > 46 µM and > 20.6 µM in experiment [6]; > 46 µM and > 20.6 µM in experiment [7]. For the same molecule, in [5], the Potency result is “inactive”.
